TGFb inhibitor: TGF-b pathway inhibition; AID 588855; Potency, µM (series often up to 46.1 µM), inactives show at the top dose activity, negative = inhibition, most hits filed as inhibitors; 410,000 compounds, 1.2% hits; HepG2 CAGA-GFP TGF-b/SMAD3 reporter, GFP fluorescence, 18 h; TGF-beta stimulated, 500 pg/mL final; also: % is scaled to controls: 0 for no effect and ±100 for the full control effect; nearly all actives have a fitted effect of over 65% in size
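GFP signal (ex488/em500-530) from TGF-beta-stimulated HEPG2 CAGA-GFP cells, 500 pg/mL final, 18 h at 37 degrees C in DMEM plus 1% FBS, normalized to unstimulated and DMSO-stimulated controls.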
ATXN2 expr inh: reduces ATXN2 reporter expression in HEK-293 cells. HEK-293 ATXN2-luciferase reporter, luminescence, 24 h. Potency, µM (highest dose often 57 µM), for the others: at the top dose activity change, negative = inhibition, actives largely listed as inhibitors. 360,000 compounds, 0.72% hits; also: % is scaled to controls: 0 for no effect and ±100 for the full control effect; nearly all actives have a fitted effect of over 55% in size
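ATXN2-luciferase reporter cells (luciferase flanked by upstream and downstream ATXN2 gene portions) were treated 24 h at 37 °C with compounds at up to 57 uM. SteadyGlo luminescence gave expression; GF-AFC fluorescence gave viability.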
HepG2 tox: HepG2 cytotoxicity, counter-screen for TGF-b inhibitors. HepG2 CAGA-GFP viability, ATP luminescence, 18 h. Potency, µM (highest dose often 46.1 µM), for the others: top-dose activity change, negative = cytotoxicity, hits mostly cytotoxic. 410,000 compounds, 0.76% hits
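CellTiter-Glo luminescence gave cytotoxicity after 18 hours at 37 degrees C. The cells were HepG2 CAGA-GFP in 1% FBS DMEM, stimulated with 500 pg/mL TGF-beta after compound addition. %Activity was normalised to no-cell wells (complete cell-killing) and DMSO (no toxicity), and curves were fitted and classified.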
A549 tox: A549 cytotoxicity, counter-screen for Nrf2 inhibitors | A549 ARE-Fluc cells, CellTiter-Fluor viability, 18-24 h | Potency, µM (highest dose often 46 µM), inactives show at the highest dose activity change, negative = cytotoxicity, hits mostly inhibitors | 390,000 compounds, 0.16% hits | AID 504648; also: % is scaled to controls: 0 for no effect and ±100 for the full control effect
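A549 ARE_Fluc cells in 5% FBS OPTI-MEM were exposed to compounds in concentration-response for 18-24 h at 37 deg C. Viability was read by CellTiter-Fluor fluorescence (Ex 405/Em 525) after 30 min, before the luciferase read.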
S2 tox: viability counter-screen for ATXN expression inhibitors; S2 cells (HEK-293 line with an ATXN2-luciferase reporter) viability, CellTiter-Fluor protease fluorescence, 24 h; Potency, µM (series often up to 56.7 µM), hits mostly cytotoxic; 400,000 compounds, 0.49% hits; also: nearly all actives have a fitted effect of over 40% in size
Nrf2 block: blocks Nrf2 signaling. Potency, µM (top dose mostly 46 µM), without a hit: top-dose activity change, negative = inhibition, most hits filed as inhibitors. A549 ARE-Fluc reporter, luciferase luminescence, 18-24 h. 360,000 compounds, 2.1% hits; also: % is scaled to controls: 0 for no effect and ±100 for the full control effect; nearly all actives have a fitted effect of over 60% in size
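In this cell-based qHTS, ARE-driven firefly luciferase in A549 cells reports Nrf2 activity; the luminescent signal after BugLite lysis is the measured value, with a prior CellTiter-Fluor read for cell health.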
* = called active by the depositor; i = inactive; ? = inconclusive; · = not tested or not shown; ! = not active in a repeat; [ ] = dose if it differs, or a comment. An excerpt weighted towards active compounds, which were near 3.8% of everything screened. Calls follow the shape of the dose curve; as a rule, active = well fitted curve in the direction sought with a large enough effect; inconclusive = small, poorly fitted or top-dose-only effect, or another doubt; inactive = no such curve, though single readings can be large; an effect the other way counts as inactive or inconclusive. Potency is read from the fitted curve at half-maximal effect.

SMILES	TGFb inhibitor	ATXN2 expr inh	HepG2 tox	A549 tox	S2 tox	Nrf2 block
Cc1cccc(/C=N/NC(=O)c2c(-c3ccccc3)noc2C)c1O	?	3.5µM*	-2%	-1%	i	?
COc1ccc(OC)c(CNC(=O)c2ccc(C)c(NC(=O)c3nsc4ccccc34)c2)c1	-26%	0%	-3%	11%	i	·
CCOC(=O)c1c(C)[nH]c(C)c1S(=O)(=O)NCCN1CCN(c2cc(Cl)ccc2C)CC1	11µM*	·	-115%	-6%	i	?
Cc1ncc2c(c1CNS(=O)(=O)N(C)C)CCN(C(=O)c1ccc(F)cc1Cl)C2	·	·	·	·	i	·
CCNC(=S)N(CCc1c(C)[nH]c2ccc(Cl)cc12)Cc1ccco1	?	0%[11.3 µM]	-34%	?	i	21µM*
COc1ccc(-n2nc3c(N4CCCC(C(=O)NCc5ccccc5C)C4)nnc(C)c3c2C)cc1 (centres undefined)	5µM*	·	-74%	18µM*	·	21µM*
Cc1cccc(-c2nc(S(=O)(=O)c3ccc(Cl)cc3)c(N3CCCCCC3)o2)c1	-5%	2%	0%	-1%	?	-12%
Cc1ccc(NC(=O)CSc2nc3ccccc3c3nc(CCn4cncc4C)nn23)c(C)c1	?	-13%	0%	-6%	?	0%
Cc1cc(C(=O)OCC(=O)N2CCC(c3ccccc3)=N2)ccc1[N+](=O)[O-]	-9%	-4%	-3%	-2%	i	-3%
C[C@H](CO)N1C[C@H](C)[C@@H](CN(C)Cc2ccc(C(=O)Nc3ccccc3N)cc2)Oc2c(NC(=O)C3CCCCC3)cccc2C1=O	-25%	?	-22%	-10%	20µM*	-2%
COc1ccc(/C=C/C(=O)Nc2ccc(C(C)=O)cc2)cc1S(=O)(=O)N1CCOCC1	-5%	·	-5%	·	i	·
CCc1ccccc1NC(=O)CC1Sc2ccc(C(F)(F)F)cc2NC1=O (centres undefined)	13%	-7%	-51%	5%	i	9%
CCOc1ccccc1NC1(c2ccccc2)C(=O)c2ccccc2C1=O	7%	-5%	-8%	-2%	?	16%
CC(=O)NC(c1ccc(F)c(F)c1)c1nc(-c2ccccc2C)cs1 (centres undefined)	6%	-9%	-14%	·	i	·
CCC(c1nnnn1CS(=O)(=O)c1ccc(C)cc1)N1CCN(c2nc3ccccc3s2)CC1 (centres undefined)	-27%	-7%	-5%	-7%	i	8.2µM*
COc1ccc(-c2nc(-c3ccc(NC(=O)c4ccncc4)cc3)no2)cc1OC	-11%	?	-17%	0%	?	13µM*
COc1ccccc1NC(=O)NC1CC(=O)N(c2ccc3c(c2)OCCO3)C1 (centres undefined)	-10%	-7%	-24%	4%	i	4%
CCC(=O)N1CCN(c2ccccc2NC(=O)COc2ccc(C(C)C)cc2)CC1	?	-27%	-27%	-14%	i	-17%
CCc1ccccc1N1CC(c2nc3ccccc3n2CCOc2ccc(Cl)c(C)c2)CC1=O (centres undefined)	11µM*	?	10µM*	?	?	?
COc1ccc2cc(-c3nnc(Nc4ccccc4)s3)c(=O)oc2c1	8%	9%	0%	3%	i	·
Fc1ccc(-c2nnc(NC3=NCCCCC3)o2)cc1	5%	4µM*	13µM*	26%	i	·
CCc1c(C)nc2nncn2c1NCc1ccc(OC)cc1	·	·	2%	-3%	·	?
CSc1cccc(NC(=O)NCc2cccc(CNC(=O)Nc3cccc(SC)c3)c2)c1	?	·	13µM*	-11%	?	?
CCn1c(C(=O)N2CCC(C(=O)N3CCN(c4cccc(C)c4C)CC3)CC2)cc2sccc21	11µM*	·	-13%	-20%	·	21µM*
COc1cccc2c1[C@@H]1CN(CCCCn3c(=O)[nH]c4c(sc5ncc(-c6ccccc6)nc54)c3=O)C[C@@H]1CO2	13µM*	?	-91%	-22%	?	-25%
SMILES	TGFb inhibitor	ATXN2 expr inh	HepG2 tox	A549 tox	S2 tox	Nrf2 block
Cc1cccc(C)c1NC(=O)CSc1nc2ccccc2c2nc(CCc3c(C)n[nH]c3C)nn12	8%	-10%	-3%	-15%	?	·
C#CCOCCOCCOCCNc1nc(N2CCN(C(=O)CCCCCCCCCCNC(=O)Cn3cc(CCCCCN)nn3)CC2)nc(N2CCN(C(=O)CCCCCCCCCCNC(=O)Cn3cc(C[C@@H](C)O)nn3)CC2)n1	?	-15%	-39%	1%	i	4%
COc1ccccc1-c1nn(-c2ccccc2)cc1C(=O)N1CCc2ccccc2C1	-2%	·	15%	?	i	21µM*
Cc1ccc(S(=O)(=O)N2CCN(c3nc(-c4ccco4)nc4ccccc34)CC2)cc1	·	·	·	1%	·	-21%
Cc1[nH]c2ccccc2c1C(=O)COC(=O)c1c(-c2c(F)cccc2Cl)noc1C	13µM*	?	-6%	0%	?	?
CCOc1ccc(C(CC(=O)O)NC(=O)Cc2ccc(Cl)cc2)cc1 (centres undefined)	4%	4%	2%	-2%	i	-2%
CCCNc1nc(N2CCCC2)nc(N2CCCC2)n1	-14%	-3%	-5%	-4%	i	-19%
CC(NC(=O)c1cccc(S(=O)(=O)N2CCN(Cc3ccccc3)CC2)c1)c1ccc(Cl)cc1 (centres undefined)	-7%	-7%	-1%	-5%	i	?
O=S(=O)(c1ccc2c(c1)OCCO2)N1CCN(S(=O)(=O)c2cc(F)c(F)cc2F)CC1	·	·	·	-2%	·	-18%
O=C(/C=C/c1ccccc1)N1CCN(Cc2cc(=O)n3nc(-c4ccccc4)sc3n2)CC1	-24%	·	4%	0%	·	·
CCCCN1C(=O)C(=O)c2cc(Cl)ccc21	13µM*	?	-86%	11%	?	1%
COc1cc(N=c2ssnc2Cl)c(OC)cc1Cl	?	?	-44%	?	?	23µM*!
COCCNC(=O)CSc1nc(-c2ccccc2)cs1	-8%	38%	-11%	3%	i	?
Cc1ccc(C)c(S(=O)(=O)Nc2ccc3sc(C)nc3c2)c1	-26%	-3%	-10%	-10%	i	?
COC(=O)c1c(NC(=O)COc2ccc(OC)cc2)sc2c1CCC(C)C2 (centres undefined)	13µM*	?	-100%	5%	?	-11%
CCOC(=O)N1CCN(C(=O)c2cc(COc3cccc(C(C)=O)c3)on2)CC1	4%	53%	-36%	0%	i	?

Assay outcomes: PubChem BioAssay, National Center for Advancing Translational Sciences (NCATS)
